The text below walks through data of PubChem BioAssay (Tox21).

Records with an inconclusive call do not appear. Calls of active or inactive are those of the source. Unless noted, calls come from the whole dose curve; as a rule, active = well fitted curve in the direction sought with a large enough effect in the repeat runs; inconclusive = weak or mixed curves; inactive = no such curve, though single readings can be large; an effect the other way counts as inactive or inconclusive.

Experiment [1] concerns the target Androgen receptor (Homo sapiens) (UniProt P10275). Kind of experiment: qHTS assay to identify small molecule antagonists of the androgen receptor (AR) signaling pathway using the MDA cell line in the presence of 0.5 nM R1881 (AID 1259243). Note: nearly all actives have a fitted effect of over 50% in size. Note: potency is the fitted concentration of half-maximal effect. The gist of the method:
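Reporter cells cultured without CO2 receive test chemicals, then 0.5 nM R1881 final; after 16 hr at 37C, ONE-Glo is added and light output recorded.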
Background: Quantitative high-throughput screening tests each substance at several concentrations.

Experiment [2] addresses Estrogen receptor (Homo sapiens) (UniProt P03372). The experiment is described as follows: qHTS assay to identify small molecule antagonists of the estrogen receptor alpha (ER-alpha) signaling pathway using the BG1 cell line in the presence of 0.1 nM 17-beta-estradiol (AID 1259244). Note: nearly all actives have a fitted effect of over 50% in size. Note: potency is the fitted concentration of half-maximal effect. The gist of the method: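 Estradiol at 0.1 nM (final) stimulates the endogenous ER-alpha of VM7Luc4E2 cells carrying an ERE-driven luciferase; compounds are co-incubated 22 h at 37C and luciferase output quantified by luminescence.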

Experiment [3] in a line: qHTS assay to identify small molecule phospholipidosis (PLD) inducers (AID 1259344; active = well fitted curve in the direction sought with a large enough effect; an effect the other way counts as inactive or inconclusive). The essentials:
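HepG2 cells, 900/well, treated with compound plus LipidTOX Red for 24 h at 37 C; amiodarone positive and DMSO negative controls. Fixed with paraformaldehyde/Hoechst, then high-content imaging scored LipidTOX pit count and integrated intensity per well and per cell.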

A short description of experiment [4]: qHTS assay to identify small molecule HDAC inhibitors (AID 1259364).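 Note: wild-type HCT-116 cells with endogenous class I/II HDAC activity; top concentration of the series differs between compounds; nearly all actives have a fitted effect of over 45% in size.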 The essentials:
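Read-out: luminescence of HDAC-Glo I/II reagent, 30 min RT, reflecting class I/II deacetylase activity in whole HCT-116 cells pre-exposed 2 h to DMSO-dissolved compounds.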

The nature of experiment [5]: qHTS assay to identify small molecule HDAC inhibitors - cell viability counter screen (AID 1259365). Note: nearly all actives have a fitted effect of over 50% in size. Note: potency is the fitted concentration of half-maximal effect. The essentials:
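Wild-type HCT-116 cells were seeded at 1,500 per well, incubated overnight at 37 C, then exposed to compounds in DMSO for 2hr. Viability was read by CellTiter-Glo luminescence after 30min at room temperature.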

A short description of experiment [6]: qHTS assay to identify small molecule agonists of the sonic hedgehog signaling (Shh) pathway - cell viability counter screen (AID 1259366). Note: nearly all actives have a fitted effect of over 50% in size. Note: potency is the fitted concentration of half-maximal effect. The essentials: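 NIH/3T3-derived 3T3 Gli1-Luc cells (stable Gli1-responsive firefly luciferase reporter) were seeded, rested 4 hr at 37 C/5% CO2, then exposed to compounds in DMSO for 24 hr; viability was read by CellTiter-Fluor fluorescence in the same wells.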

Experiment [7] in a line: qHTS assay to identify small molecule antagonists of the sonic hedgehog signaling (Shh) pathway - cell viability counter screen (AID 1259367). Note: nearly all actives have a fitted effect of over 55% in size. Note: potency is the fitted concentration of half-maximal effect. The essentials: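 NIH/3T3-derived Gli1-Luc reporter cells, 2,000/well, plated 4 hr before compound addition, then stimulated with conditioned medium for 24 hr at 37C. Viability measured in the same wells by CellTiter-Fluor fluorescence, reagent added at 23 hr for 1 hr.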

Experiment [8] is described as follows: qHTS assay to identify small molecule agonists of the sonic hedgehog signaling (Shh) pathway (AID 1259368; calls by dose curve; note: nearly all actives have a fitted effect of over 15% in size; note: potency is the fitted concentration of half-maximal effect). The gist of the method: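 A Gli1 transcriptional response element controlled firefly luciferase in 3T3Gli1-Luc cells. Compounds and a positive control were added 4 hr after plating, and cells were incubated a further 24 hr at 37 C before luminescence detection.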

Experiment [9] in a line: qHTS assay to identify small molecule antagonists of the sonic hedgehog signaling (Shh) pathway (AID 1259369; calls by dose curve; note: nearly all actives have a fitted effect of over 45% in size; note: potency is the fitted concentration of half-maximal effect). The essentials:
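For antagonist detection, the reporter line received test compounds together with conditioned medium, incubated 24hr at 37 C, 5% CO2, then luminescence was recorded following 30min room-temperature luciferase reagent incubation.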

Experiment [10] addresses Estrogen receptor beta (Homo sapiens) (UniProt Q92731). Kind of experiment: qHTS assay to identify small molecule agonists of the estrogen receptor beta (ER-beta) signaling pathway (AID 1259377; active = well fitted activation curve with a large enough effect in the signal ratio in the repeat runs, not every such curve was filed as active; the % refers to the signal ratio). The essentials: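 ER-beta-UAS-bla HEK293T (GripTite) cells carrying a UAS-driven beta-lactamase reporter, in medium with 2% charcoal-stripped FBS, were exposed to compounds for 16 hr at 37C; LiveBLAzer B/G FRET substrate was then added and fluorescence read after 2 hours at room temperature.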

Experiment [11] has the same target. Kind of experiment: qHTS assay to identify small molecule antagonists of the estrogen receptor beta (ER-beta) signaling pathway (AID 1259378; active = well fitted inhibition curve with a large enough effect in the signal ratio in the repeat runs, not every such curve was filed as active; the % refers to the signal ratio; note: potency is the fitted concentration of half-maximal effect). The essentials: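 ER-beta-UAS-bla HEK293T cells in 2% charcoal-stripped FBS medium treated with compound plus 1nM final 17-beta-estradiol for 16 hr at 37C. Beta-lactamase reporter read by FRET substrate fluorescence after 2 hours at room temperature.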

Experiment [12] in a line: qHTS assay to identify small molecule agonists of the androgen receptor (AR) signaling pathway in the presence of an antagonist - cell viability counter screen (AID 1259379). Note: nearly all actives have a fitted effect of over 25% in size. Note: potency is the fitted concentration of half-maximal effect. The gist of the method:
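Seed MDA-kb2 at 3,000 cells/well; incubate 5 hr, 37C, 0% CO2. Add nilutamide to 3.0uM final, then pin compounds at 15 concentrations. Incubate 16 hr. Add CellTiter-Fluor at 15 hr, read fluorescence after 1 hr.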

Experiment [13] deals with Androgen receptor (Homo sapiens) (UniProt P10275). The experiment is described as follows: qHTS assay to identify small molecule agonists of the androgen receptor (AR) signaling pathway in the presence of an antagonist (AID 1259381; calls by dose curve; note: nearly all actives have a fitted effect of over 15% in size). The gist of the method:
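Test compounds at 15 concentrations were incubated for 16hr with MDA-kb2 reporter cells in presence of 3.0uM nilutamide (final). Signal: ONE-Glo luciferase luminescence.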

The target of experiment [14] is Estrogen receptor (Homo sapiens) (UniProt P03372). The experiment is described as follows: qHTS assay to identify small molecule agonists of the estrogen receptor alpha (ER-alpha) signaling pathway in the presence of an antagonist (AID 1259383; calls by dose curve; note: top concentration of the series differs between compounds; nearly all actives have a fitted effect of over 15% in size). The gist of the method: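 Stably transfected VM7Luc4E2 reporter cells, kept 5 days in charcoal-stripped serum, received ICI-182,780 at 10.0nM final before compound addition. Following 22hr incubation at 37C and 5% CO2, luciferase signal was read by luminescence.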

Experiment [15] can be described thus: qHTS assay to identify small molecule agonists or antagonists of the thyroid stimulating hormone receptor (TSHR) signaling pathway - wild type cell line counter screen (AID 1259384; calls by dose curve). The gist of the method: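 Wild-type Hek293 cells, 800/well, 18 h at 37C, then compound with Ro20-1724 for 30 min RT. cAMP by HTRF (cAMP-d2/anti-cAMP cryptate), 1 h RT, fluorescence read. 15 concentrations, triplicates.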

The nature of experiment [16]: qHTS assay to identify small molecule agonists of the estrogen receptor alpha (ER-alpha) signaling pathway in the presence of an antagonist - cell viability counter screen (AID 1259386).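 Note: cells exposed to compounds for 22 h at 37 °C before the viability read; nearly all actives have a fitted effect of over 30% in size.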 Note: potency is the fitted concentration of half-maximal effect. The essentials:
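Viability counter screen using VM7Luc4E2 (full-length ER-alpha, four ERE-luciferase). The cells were treated with compounds alongside ICI-182,780 10.0nM for 22hr, and live-cell protease fluorescence was quantified with CellTiter-Fluor.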

Experiment [17] concerns the target Progesterone receptor (Homo sapiens) (UniProt P06401). Kind of experiment: qHTS assay to identify small molecule agonists of the progesterone receptor (PR) signaling pathway (AID 1346784; calls by dose curve; note: nearly all actives have a fitted effect of over 30% in size). The gist of the method: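 PR-UAS-bla HEK 293T cells carrying a UAS-driven beta-lactamase reporter were seeded in medium with 2% charcoal-stripped FBS, preincubated 6 hr at 37C, then exposed to compounds in DMSO for 16 hr; agonism was read by LiveBLAzer B/G FRET fluorescence.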

Experiment [18] in a line: qHTS assay to identify small molecule agonists of the estrogen receptor beta (ER-beta) signaling pathway - cell viability counter screen (AID 1259380). Note: nearly all actives have a fitted effect of over 30% in size. Note: potency is the fitted concentration of half-maximal effect. The gist of the method:
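CellTiter-Glo read, 30 min RT, same wells as bla assay; cells ER-beta-UAS-bla HEK293T; 16 hr compound, 37C; medium 2% charcoal-stripped FBS.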

Experiment [19] is described as follows: qHTS assay to identify small molecule antagonists of the estrogen receptor beta (ER-beta) signaling pathway - cell viability counter screen (AID 1259382). Note: nearly all actives have a fitted effect of over 55% in size. Note: potency is the fitted concentration of half-maximal effect. The essentials: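 In this multiplexed counter screen, cells were seeded at 2,000 per well in medium with 2% charcoal-stripped FBS and incubated 6 hr before compound and 1nM final E2 were added. Sixteen hours later, ATP-based luminescence reported viability.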

The target of experiment [20] is Thyrotropin receptor (Homo sapiens) (UniProt P16473). Kind of experiment: qHTS assay to identify small molecule antagonists of the thyroid stimulating hormone receptor (TSHR) signaling pathway (AID 1259385; calls by dose curve; note: nearly all actives have a fitted effect of over 20% in size; note: potency is the fitted concentration of half-maximal effect). The gist of the method:
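TSHR-HEK293 cells (800/well) plated 18 h, then compounds with Ro20-1724 and TSH at 1.5 ng/mL final, 30 min at room temperature. cAMP quantified by HTRF (cAMP-d2/anti-cAMP-cryptate, 1 h); 15 concentrations in triplicate.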

Chain of Androgen receptor (Homo sapiens) (P10275 whole entry, looked up): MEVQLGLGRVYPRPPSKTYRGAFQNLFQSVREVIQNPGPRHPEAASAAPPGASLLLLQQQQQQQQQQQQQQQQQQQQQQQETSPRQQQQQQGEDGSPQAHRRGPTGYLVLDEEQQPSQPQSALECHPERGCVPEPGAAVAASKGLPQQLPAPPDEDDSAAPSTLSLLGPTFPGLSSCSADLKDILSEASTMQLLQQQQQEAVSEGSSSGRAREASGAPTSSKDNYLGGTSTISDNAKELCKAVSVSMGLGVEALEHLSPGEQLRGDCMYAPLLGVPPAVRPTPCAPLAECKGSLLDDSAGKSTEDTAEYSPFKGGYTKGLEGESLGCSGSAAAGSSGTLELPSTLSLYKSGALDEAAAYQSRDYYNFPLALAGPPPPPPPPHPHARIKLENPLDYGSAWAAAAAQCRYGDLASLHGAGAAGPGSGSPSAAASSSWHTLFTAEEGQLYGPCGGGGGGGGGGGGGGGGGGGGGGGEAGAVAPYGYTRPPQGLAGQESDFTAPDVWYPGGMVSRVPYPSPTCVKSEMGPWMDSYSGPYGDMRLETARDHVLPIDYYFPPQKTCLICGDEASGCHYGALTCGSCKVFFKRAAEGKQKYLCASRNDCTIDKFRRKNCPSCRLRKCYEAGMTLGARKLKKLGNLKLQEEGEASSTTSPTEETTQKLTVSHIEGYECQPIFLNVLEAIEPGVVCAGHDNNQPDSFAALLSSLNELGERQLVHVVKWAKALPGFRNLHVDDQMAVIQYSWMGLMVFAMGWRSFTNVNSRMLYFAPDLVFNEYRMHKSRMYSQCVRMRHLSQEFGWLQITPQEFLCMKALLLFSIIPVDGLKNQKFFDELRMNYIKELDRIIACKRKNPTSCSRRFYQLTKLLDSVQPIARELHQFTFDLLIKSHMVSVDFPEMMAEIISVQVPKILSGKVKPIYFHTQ
Chain of Estrogen receptor beta (Homo sapiens) (Q92731 whole entry, looked up): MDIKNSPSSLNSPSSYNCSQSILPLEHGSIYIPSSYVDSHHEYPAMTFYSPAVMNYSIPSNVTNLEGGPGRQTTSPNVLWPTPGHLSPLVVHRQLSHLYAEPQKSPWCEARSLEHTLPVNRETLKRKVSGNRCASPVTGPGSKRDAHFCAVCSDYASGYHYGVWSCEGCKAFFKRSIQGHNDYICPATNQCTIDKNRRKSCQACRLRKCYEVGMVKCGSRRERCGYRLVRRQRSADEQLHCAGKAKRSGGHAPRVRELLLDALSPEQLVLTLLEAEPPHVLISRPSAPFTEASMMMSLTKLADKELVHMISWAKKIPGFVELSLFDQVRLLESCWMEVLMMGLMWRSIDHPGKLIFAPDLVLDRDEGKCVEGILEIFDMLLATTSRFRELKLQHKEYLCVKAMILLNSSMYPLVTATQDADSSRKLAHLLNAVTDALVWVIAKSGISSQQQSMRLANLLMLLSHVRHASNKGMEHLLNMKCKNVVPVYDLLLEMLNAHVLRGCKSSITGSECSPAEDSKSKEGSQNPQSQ
Chain of Progesterone receptor (Homo sapiens) (P06401 whole entry, looked up): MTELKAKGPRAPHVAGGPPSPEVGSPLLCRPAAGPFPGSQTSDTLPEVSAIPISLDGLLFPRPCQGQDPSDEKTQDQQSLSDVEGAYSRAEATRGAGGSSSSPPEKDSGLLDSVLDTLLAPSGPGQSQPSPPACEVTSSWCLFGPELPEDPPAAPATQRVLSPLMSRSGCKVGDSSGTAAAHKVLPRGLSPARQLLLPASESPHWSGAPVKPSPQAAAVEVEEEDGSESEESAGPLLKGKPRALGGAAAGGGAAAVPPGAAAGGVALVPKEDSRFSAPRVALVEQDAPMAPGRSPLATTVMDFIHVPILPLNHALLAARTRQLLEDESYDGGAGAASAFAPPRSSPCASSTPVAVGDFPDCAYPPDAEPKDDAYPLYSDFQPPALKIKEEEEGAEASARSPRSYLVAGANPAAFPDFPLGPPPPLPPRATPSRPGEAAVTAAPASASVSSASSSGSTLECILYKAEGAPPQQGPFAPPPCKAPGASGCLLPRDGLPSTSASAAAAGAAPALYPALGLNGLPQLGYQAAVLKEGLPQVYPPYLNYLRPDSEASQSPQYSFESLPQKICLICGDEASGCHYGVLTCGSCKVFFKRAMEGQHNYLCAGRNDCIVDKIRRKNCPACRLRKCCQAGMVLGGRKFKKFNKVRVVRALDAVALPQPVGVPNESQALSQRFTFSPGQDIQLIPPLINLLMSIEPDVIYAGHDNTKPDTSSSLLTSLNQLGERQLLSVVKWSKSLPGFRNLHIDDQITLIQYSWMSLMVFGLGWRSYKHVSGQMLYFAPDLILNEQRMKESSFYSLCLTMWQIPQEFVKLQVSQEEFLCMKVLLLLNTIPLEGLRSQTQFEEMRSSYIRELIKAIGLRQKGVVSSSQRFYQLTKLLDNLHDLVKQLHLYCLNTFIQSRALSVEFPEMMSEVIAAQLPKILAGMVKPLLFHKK
Chain of Estrogen receptor (Homo sapiens) (P03372 whole entry, looked up): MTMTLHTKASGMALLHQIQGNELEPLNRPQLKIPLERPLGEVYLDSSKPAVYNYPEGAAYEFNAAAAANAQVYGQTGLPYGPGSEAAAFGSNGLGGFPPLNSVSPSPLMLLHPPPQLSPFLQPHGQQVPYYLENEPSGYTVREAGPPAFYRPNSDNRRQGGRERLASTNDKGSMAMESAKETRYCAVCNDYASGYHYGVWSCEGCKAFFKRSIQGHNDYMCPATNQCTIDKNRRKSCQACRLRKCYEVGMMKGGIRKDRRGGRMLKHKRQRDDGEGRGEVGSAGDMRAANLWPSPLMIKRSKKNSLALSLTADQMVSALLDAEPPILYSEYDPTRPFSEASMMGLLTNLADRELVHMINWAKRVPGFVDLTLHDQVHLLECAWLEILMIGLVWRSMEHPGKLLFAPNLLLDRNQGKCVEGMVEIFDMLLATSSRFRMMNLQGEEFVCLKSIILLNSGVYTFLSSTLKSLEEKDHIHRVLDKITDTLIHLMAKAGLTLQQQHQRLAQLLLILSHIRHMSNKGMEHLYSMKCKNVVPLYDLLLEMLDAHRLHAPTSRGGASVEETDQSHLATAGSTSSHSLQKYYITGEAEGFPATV
Chain of Thyrotropin receptor (Homo sapiens) (P16473 whole entry, looked up): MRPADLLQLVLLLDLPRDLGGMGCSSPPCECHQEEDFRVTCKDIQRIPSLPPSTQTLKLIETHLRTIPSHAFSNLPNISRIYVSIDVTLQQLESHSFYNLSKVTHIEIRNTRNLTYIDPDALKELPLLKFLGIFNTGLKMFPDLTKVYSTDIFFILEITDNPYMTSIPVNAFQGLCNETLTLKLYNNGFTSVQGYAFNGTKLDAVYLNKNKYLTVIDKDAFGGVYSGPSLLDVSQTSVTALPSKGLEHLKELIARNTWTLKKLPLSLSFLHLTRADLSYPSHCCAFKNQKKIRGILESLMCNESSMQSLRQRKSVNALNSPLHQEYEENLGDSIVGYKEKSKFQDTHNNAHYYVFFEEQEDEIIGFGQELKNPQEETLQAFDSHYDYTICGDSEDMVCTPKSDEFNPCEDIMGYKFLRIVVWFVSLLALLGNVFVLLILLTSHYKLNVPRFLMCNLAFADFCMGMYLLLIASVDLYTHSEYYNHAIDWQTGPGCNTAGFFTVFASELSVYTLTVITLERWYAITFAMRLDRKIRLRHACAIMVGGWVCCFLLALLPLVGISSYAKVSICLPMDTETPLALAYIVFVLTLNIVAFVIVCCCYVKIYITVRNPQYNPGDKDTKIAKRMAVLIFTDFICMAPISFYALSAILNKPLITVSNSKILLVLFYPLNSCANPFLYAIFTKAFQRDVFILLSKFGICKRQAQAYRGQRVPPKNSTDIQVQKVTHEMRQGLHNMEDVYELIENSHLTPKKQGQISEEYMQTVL

For the molecule `O=C(c1ccc(F)cc1)C1CCN(CCn2c(=O)[nH]c3ccccc3c2=O)CC1`, the Potency result in [1], in experiment [2], in experiment [3], in experiment [4], in experiment [5] and in experiment [6] was “inactive” in each case. The Potency result in experiment [7], in experiment [8], in experiment [9], in experiment [10], in experiment [11] and in [12] was “inactive” in each case. For the same molecule, the Potency result in [13], in [14], in experiment [16] and in [17] was “inactive” throughout. Further, in experiment [15], the outcome was inactive.

Take `CCCCCCCCCCCC(=O)NCCCN(C)C`: the Potency is 68.6 µM (active) in experiment [1], 19.3 µM (active) in [9], 54.5 µM (active) in experiment [18] and 54.5 µM (active) in experiment [19]. The Potency entry in [2], in [4], in experiment [5], in [8], in experiment [13] and in experiment [14] was “inactive” each time. Besides, the Potency entry in experiment [16] was “inactive”. Besides, the molecule was called inactive in experiment [15].

For `CCOC(=O)c1nc(C(Cl)(Cl)Cl)n(-c2ccc(Cl)cc2Cl)n1`, the Potency is 61.1 µM (active) in [1]; 61.1 µM (active) in [7]; 54.5 µM (active) in experiment [11]; 54.5 µM (active) in experiment [18]; 61.1 µM (active) in experiment [19]. In addition, the Potency entry in experiment [2], in [4], in experiment [5], in [6], in experiment [8] and in experiment [12] was “inactive” in each case. Moreover, the Potency entry in [13], in experiment [14], in experiment [20] and in [16] was “inactive” throughout. The result in experiment [15] was inactive.

Consider `CCCCCCCCNC(C)C(O)c1ccc(SC(C)C)cc1` (configuration not stated), for which the Potency in [1] was 23.7 µM (active); in experiment [2], 29.8 µM (active); in experiment [9], 18.8 µM (active); in experiment [12], 23.7 µM (active); in [18], 11.9 µM (active); in experiment [19], 13.3 µM (active). For the same molecule, in [16], the Potency is 33.5 µM (active). The Potency entry in experiment [3], in experiment [8], in experiment [13] and in experiment [14] was “inactive” each time. For the same molecule, the result in experiment [15] was inactive.

As for `CCCCN1CCCC[C@H]1C(=O)Nc1c(C)cccc1C`, the Potency result in experiment [1], in [2], in experiment [3], in [4], in [5] and in experiment [6] was “inactive” in each case. Also, the Potency result in [7], in [8], in experiment [9], in [10], in [12] and in experiment [18] was “inactive” each time. Also, the Potency result in [13], in experiment [19], in experiment [14], in experiment [16] and in [17] was “inactive” in each case. Further, the outcome in experiment [15] was inactive.

For the molecule `COc1ccc(C(=O)/C(Br)=C\C(=O)O)cc1`, the Potency is 48.6 µM (active) in experiment [1], 17.2 µM (active) in [8] and 3.86 µM (active) in [9]. In addition, the Potency result in experiment [2], in experiment [3], in experiment [5], in [18], in experiment [13] and in experiment [19] was “inactive” each time. Also, the Potency entry in experiment [14] was “inactive”. In experiment [15], the call was inactive.

With `CCCCCCCCCCn1cc[n+](CCCCCCCCCC)c1C`, the Potency in experiment [1] is 2.17 µM (active); in experiment [2] it was 3.86 µM (active); in [5], 61.2 µM (active); in [6], 27.3 µM (active); in [7], 30.7 µM (active); in experiment [9], 0.077 µM (active). The Potency in experiment [18] is 30.7 µM (active); in experiment [19], 27.3 µM (active); in experiment [20], 54.5 µM (active); in experiment [16] it was 30.7 µM (active). Besides, the Potency entry in experiment [4], in experiment [8], in [13], in experiment [14] and in experiment [17] was “inactive” in each case. In addition, the outcome in [15] was inactive.
